Targets with a hit are over-represented here; the source holds about 8,800 in all. About 0.5% of all pairs of compound and target were hits. A number with no mark means an inactive call.
compound: NCC(=O)Nc1ccc(-n2nc(C(F)(F)F)cc2-c2ccc3c(ccc4ccccc43)c2)cc1; assay: log2 fold change, soluble protein after heating vs DMSO (PISA); higher = thermal stabilisation; K562 lysate, 10 uM; active = over 0.2 and 3.5 SD of the protein, either way, in both replicates (recomputed)
How it was run: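 The values are log-two fold changes in thermal stability compared with solvent controls and come from duplicates. They were obtained by TMTpro 16plex LC-MS/MS, with channel sums equalised, on the supernatant after 21,000xg for 90 min. That supernatant came from crude K562 extract at 1 mg/mL protein treated with 10 μM compound for 30 min, heated for 3 min across 48°C-58°C, pooled and brought to 0.5% NP-40 at 4°C.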

UniProt Q9BV29, sequence (Q9BV29 whole entry, looked up): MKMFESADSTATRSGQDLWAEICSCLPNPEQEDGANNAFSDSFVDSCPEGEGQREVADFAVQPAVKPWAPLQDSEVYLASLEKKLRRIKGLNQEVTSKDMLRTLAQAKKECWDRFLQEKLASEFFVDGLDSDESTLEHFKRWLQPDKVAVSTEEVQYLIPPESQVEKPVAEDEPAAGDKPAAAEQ
UniProt Q9BUK0, sequence (Q9BUK0 whole entry, looked up): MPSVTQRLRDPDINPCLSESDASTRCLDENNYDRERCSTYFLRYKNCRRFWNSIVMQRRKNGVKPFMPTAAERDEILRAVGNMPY
UniProt Q9Y297, sequence (Q9Y297 whole entry, looked up): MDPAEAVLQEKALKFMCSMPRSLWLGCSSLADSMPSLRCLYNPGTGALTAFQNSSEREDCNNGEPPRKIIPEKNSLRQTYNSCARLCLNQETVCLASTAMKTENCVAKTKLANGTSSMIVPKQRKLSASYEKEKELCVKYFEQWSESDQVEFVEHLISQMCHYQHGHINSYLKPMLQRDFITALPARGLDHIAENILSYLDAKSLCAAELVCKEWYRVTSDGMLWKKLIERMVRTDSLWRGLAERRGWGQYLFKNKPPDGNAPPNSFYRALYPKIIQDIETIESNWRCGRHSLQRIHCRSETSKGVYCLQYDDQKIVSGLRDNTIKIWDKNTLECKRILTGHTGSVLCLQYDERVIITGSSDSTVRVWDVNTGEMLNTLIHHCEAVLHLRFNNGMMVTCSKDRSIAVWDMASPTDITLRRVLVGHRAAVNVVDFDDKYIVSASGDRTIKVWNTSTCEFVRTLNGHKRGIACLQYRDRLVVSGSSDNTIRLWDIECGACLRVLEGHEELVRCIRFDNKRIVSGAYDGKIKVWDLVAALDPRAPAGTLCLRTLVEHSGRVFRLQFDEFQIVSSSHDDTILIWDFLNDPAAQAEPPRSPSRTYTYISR
UniProt O60508, sequence (O60508 whole entry, looked up): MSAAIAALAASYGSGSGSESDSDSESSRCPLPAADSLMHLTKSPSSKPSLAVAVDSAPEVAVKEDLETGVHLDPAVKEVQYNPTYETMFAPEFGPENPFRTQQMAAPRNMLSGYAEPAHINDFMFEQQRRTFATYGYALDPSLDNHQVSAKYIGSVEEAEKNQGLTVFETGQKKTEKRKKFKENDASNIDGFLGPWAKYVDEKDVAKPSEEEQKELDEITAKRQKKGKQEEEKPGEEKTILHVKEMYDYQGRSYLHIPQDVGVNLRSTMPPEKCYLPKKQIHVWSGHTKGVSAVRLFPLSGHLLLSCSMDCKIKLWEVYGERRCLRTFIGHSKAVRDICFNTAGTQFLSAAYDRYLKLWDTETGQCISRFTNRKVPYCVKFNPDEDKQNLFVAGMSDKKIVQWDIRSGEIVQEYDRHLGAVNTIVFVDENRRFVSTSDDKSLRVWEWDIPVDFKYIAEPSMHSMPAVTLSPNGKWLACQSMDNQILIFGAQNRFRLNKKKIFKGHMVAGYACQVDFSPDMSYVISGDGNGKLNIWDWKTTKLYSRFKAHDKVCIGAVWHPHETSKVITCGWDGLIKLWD
UniProt P27824, sequence (P27824 whole entry, looked up): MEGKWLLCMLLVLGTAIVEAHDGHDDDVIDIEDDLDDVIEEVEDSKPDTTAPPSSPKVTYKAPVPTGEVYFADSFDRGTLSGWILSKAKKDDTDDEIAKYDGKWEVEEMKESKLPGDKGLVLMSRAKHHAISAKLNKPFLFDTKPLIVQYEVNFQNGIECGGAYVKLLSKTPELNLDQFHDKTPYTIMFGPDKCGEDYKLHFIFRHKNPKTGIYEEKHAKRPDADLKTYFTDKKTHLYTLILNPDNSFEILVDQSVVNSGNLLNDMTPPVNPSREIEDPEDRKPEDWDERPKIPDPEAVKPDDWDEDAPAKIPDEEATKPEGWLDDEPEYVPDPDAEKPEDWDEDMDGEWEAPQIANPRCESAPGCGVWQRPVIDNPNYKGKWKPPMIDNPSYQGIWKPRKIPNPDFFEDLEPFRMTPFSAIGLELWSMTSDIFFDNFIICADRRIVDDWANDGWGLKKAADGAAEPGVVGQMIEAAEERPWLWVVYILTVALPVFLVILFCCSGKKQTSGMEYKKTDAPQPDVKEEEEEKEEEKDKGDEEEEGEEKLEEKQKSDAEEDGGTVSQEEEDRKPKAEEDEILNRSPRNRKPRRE
UniProt Q8WYN0, sequence (Q8WYN0 whole entry, looked up): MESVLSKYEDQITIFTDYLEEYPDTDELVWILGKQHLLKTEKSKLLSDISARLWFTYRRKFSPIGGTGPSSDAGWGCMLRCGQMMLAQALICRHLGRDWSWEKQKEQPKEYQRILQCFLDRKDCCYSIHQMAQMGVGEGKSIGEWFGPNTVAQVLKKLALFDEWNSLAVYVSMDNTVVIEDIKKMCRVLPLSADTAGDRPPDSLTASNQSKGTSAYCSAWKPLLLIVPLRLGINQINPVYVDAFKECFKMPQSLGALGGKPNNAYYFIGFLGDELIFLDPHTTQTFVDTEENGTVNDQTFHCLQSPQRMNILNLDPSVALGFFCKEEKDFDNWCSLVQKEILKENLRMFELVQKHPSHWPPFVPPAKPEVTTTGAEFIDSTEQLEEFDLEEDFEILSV
UniProt P06493, sequence (P06493 whole entry, looked up): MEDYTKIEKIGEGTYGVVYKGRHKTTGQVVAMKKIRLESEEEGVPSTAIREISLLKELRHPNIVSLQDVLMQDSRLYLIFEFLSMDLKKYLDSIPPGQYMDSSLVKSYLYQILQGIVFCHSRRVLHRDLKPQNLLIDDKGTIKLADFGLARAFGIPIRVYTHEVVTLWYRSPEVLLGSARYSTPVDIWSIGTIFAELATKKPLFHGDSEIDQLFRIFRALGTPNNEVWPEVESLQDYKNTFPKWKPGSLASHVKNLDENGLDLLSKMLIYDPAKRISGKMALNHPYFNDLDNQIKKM
UniProt P55211, sequence (P55211 whole entry, looked up): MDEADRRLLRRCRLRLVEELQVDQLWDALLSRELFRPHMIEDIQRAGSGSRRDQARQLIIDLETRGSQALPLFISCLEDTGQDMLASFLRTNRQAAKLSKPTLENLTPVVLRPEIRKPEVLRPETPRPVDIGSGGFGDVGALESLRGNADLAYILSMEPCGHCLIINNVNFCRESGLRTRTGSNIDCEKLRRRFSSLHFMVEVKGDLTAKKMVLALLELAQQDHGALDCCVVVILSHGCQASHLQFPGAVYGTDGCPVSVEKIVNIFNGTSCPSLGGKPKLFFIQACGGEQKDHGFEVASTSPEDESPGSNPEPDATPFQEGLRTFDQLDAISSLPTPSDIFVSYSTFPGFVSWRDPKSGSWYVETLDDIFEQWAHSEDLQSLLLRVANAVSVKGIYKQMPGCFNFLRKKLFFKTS
UniProt Q53HL2, sequence (Q53HL2 whole entry, looked up): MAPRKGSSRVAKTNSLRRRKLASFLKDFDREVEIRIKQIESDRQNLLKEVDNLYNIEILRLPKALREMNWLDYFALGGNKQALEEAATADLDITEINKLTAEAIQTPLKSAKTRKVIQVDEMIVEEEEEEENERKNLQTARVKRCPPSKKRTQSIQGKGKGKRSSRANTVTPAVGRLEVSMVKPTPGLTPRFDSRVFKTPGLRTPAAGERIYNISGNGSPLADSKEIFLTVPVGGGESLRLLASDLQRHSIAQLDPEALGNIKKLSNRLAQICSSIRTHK
UniProt O76039, sequence (O76039 whole entry, looked up): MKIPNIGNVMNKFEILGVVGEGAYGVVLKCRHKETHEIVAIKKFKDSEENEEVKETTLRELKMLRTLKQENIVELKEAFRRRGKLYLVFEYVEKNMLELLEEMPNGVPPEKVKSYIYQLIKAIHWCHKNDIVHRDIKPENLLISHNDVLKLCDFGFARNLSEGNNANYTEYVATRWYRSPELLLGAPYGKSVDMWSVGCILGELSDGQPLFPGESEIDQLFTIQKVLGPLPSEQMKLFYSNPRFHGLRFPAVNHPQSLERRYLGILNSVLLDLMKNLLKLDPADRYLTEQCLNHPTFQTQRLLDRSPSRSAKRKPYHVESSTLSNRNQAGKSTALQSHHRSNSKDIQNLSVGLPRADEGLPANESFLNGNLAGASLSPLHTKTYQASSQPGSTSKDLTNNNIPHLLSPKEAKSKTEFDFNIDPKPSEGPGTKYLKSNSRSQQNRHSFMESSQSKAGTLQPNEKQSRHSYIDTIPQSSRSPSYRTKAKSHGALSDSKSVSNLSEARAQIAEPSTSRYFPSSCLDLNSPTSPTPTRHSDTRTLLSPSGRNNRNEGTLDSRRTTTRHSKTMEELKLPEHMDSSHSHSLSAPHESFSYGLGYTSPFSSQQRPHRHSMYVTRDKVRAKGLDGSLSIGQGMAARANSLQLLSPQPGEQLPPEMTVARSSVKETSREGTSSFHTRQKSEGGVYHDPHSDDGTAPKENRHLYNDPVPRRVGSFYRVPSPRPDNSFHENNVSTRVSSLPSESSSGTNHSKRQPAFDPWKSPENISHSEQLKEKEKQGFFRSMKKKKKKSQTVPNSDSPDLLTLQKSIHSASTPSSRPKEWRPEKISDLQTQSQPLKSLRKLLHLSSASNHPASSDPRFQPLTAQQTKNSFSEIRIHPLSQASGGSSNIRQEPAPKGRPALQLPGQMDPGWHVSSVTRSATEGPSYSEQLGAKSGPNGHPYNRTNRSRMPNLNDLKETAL
UniProt Q7Z7K6, sequence (Q7Z7K6 whole entry, looked up): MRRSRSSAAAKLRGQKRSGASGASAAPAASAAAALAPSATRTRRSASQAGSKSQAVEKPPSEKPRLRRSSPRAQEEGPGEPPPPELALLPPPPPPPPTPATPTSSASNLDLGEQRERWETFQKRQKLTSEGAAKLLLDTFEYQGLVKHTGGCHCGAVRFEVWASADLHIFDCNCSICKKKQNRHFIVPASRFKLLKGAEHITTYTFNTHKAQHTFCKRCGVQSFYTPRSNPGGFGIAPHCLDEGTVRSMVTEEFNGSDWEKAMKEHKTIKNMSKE

ATG4A (UniProt Q8WYN0) and BTRC (UniProt Q9Y297) are within 0.2 log units of each other in log2 fold change: -0.059 for the first, 0.03 for the second.

Compared with CCDC32 isoform 2 (UniProt Q9BV29), CENPV (UniProt Q7Z7K6) is higher in log2 fold change: 0.005 for the first, 0.396 for the second.

BRAF, A0A2R8Y8E0 and ATP6V1B1 (UniProt P15313) are within 0.2 log units of each other in log2 fold change: 0.017 for the first, -0.005 for the second.

CDK13 (UniProt Q14004) and CEP128 (UniProt Q6ZU80) are within 0.2 log units of each other in log2 fold change: -0.089 for the first, 0.017 for the second.

CANX isoform 2 (UniProt P27824) and CDK1 (UniProt P06493) are within 0.2 log units of each other in log2 fold change: 0.018 for the first, 0.029 for the second.

CDKL5 (UniProt O76039) and CAD (UniProt H7BZB3) are within 0.2 log units of each other in log2 fold change: 0.037 for the first, 0.113 for the second.

CDCA8 (UniProt Q53HL2) and C18orf25 isoform 2 (UniProt Q96B23) are within 0.2 log units of each other in log2 fold change: 0.066 for the first, -0.014 for the second.

CDC40 (UniProt O60508) and CASP9 (UniProt P55211) are within 0.2 log units of each other in log2 fold change: 0.029 for the first, 0.011 for the second.

Work on CHCHD7 isoform 4 (UniProt Q9BUK0) yielded a log2 fold change of -0.031.
